Measurements published in PubChem BioAssay (NCI).
Compounds without any hit were thinned out: in the full panel of roughly 79,000, 15% have a hit. Rule as the data show it: active = growth inhibition above about 70%; inactive = the rest.

How the values were obtained:
[1] = NCI Yeast Anticancer Drug Screen. Data for the rad50 strain (AID 155);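 also: 0% = growth of vehicle-only cultures of the same strain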; settings: S. cerevisiae rad50 strain growth inhibition; at 50.0 µM; stronger effect = higher value
How it was run: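 Cells are treated with compound, grown, and their growth is then scored against vehicle-only cultures of the same repair-deficient yeast strain.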

[2] = NCI Yeast Anticancer Drug Screen. Data for the mec2-1 strain (AID 157); settings: S. cerevisiae mec2-1 strain, at 50.0 µM, stronger effect = higher value
How it was run: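 Readout is yeast growth inhibition, normalised to vehicle-treated controls, in the mec2-1 strain exposed to compound.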

[3] = NCI Yeast Anticancer Drug Screen. Data for the sgs1 mgt1 strain (AID 161);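 also: 0% = growth of cultures given vehicle only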; settings: S. cerevisiae sgs1 mgt1 strain, at 50.0 µM, stronger effect = higher value
How it was run: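 This yeast growth screen uses a strain with defined DNA-repair lesions; compound-treated growth is compared with vehicle-treated growth.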

[4] = NCI Yeast Anticancer Drug Screen. Data for the cln2 rad14 strain (AID 165);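 also: 0% = growth equal to vehicle treated cultures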; settings: S. cerevisiae cln2 rad14 strain, at 50.0 µM, stronger effect = higher value
How it was run: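 Relative to vehicle controls, growth inhibition of compound-treated cln2 rad14 yeast was recorded.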

[5] = NCI Yeast Anticancer Drug Screen. Data for the bub3 strain (AID 167); settings: S. cerevisiae bub3 mutant strain, at 50.0 µM, stronger effect = higher value
How it was run: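 Part of a panel of yeast mutants defective in DNA damage repair or cell cycle regulation. Each strain is grown with compound, and inhibition is calculated relative to solvent-treated cultures.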

[6] = NCI Yeast Anticancer Drug Screen. Data for the mlh1 rad18 strain (AID 175); settings: S. cerevisiae mlh1 rad18 strain growth inhibition; at 50.0 µM; stronger effect = higher value
How it was run: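 Test agents were incubated with a yeast strain of defined genotype (DNA damage repair defect). Inhibition of growth was derived by comparison with vehicle-exposed cultures.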

Measured: growth inhibition

Brc1ccc2nncc(N3CC3)c2c1
inactive: [1] -13.2% | [2] -16.6% | [3] 4.55% | [4] 8.5% | [5] -9.3% | [6] -20.6%

Cc1ccc(O)c(Cl)c1
inactive: [1] -1% | [2] 5.4% | [3] -19.4% | [4] -11.7% | [5] 0.15% | [6] 38%

O=C(OCCOc1ccccc1)C(Cl)(Cl)Cl
inactive: [1] -6.05% | [2] -7.1% | [3] 10.6% | [4] -8.8% | [5] 12.3% | [6] 3.25%

O=[As](O)(O)c1ccccc1
inactive: [1] 18.2% | [2] -7.1% | [3] 4.75% | [4] 4.65% | [5] -38.1% | [6] -15.7%

CO[C](=[W])c1ccccc1.[C-]#[O+].[C-]#[O+].[C-]#[O+].[C-]#[O+].[C-]#[O+]
inactive: [1] 12.2% | [2] -0.6% | [3] -2.3% | [4] 1.55% | [5] 1.05% | [6] -4.1%

CC(=O)c1ccc(N2CCNCC2)cc1
inactive: [1] -27.6% | [2] -49.8% | [3] -3.95% | [4] 16.6% | [5] -14.2% | [6] -22.1%

CC(C)N([P-]C(=O)[P-]N(C(C)C)C(C)C)C(C)C.[C-]#[O+].[C-]#[O+].[C-]#[O+].[C-]#[O+].[C-]#[O+].[C-]#[O+].[Fe].[Fe] (stereo unspecified)
inactive: [1] 3.4% | [2] 0.15% | [3] 3.55% | [4] 11.3% | [5] 2.3% | [6] -0.9%

CC(C)(C)N1OC1C(Cl)(Cl)Cl (stereo unspecified)
inactive: [1] -20.6% | [2] -9.55% | [3] -23% | [4] -18.3% | [5] -4.95% | [6] 10.4%

CC(CN1CCCCCC1)C(C#N)(c1ccccc1)c1ccccc1 (stereo unspecified)
inactive: [1] 7.4% | [2] 13.2% | [3] 25.4% | [4] 49.5% | [5] 46% | [6] 10.3%

O=C(N/N=C/c1cc(Br)cc(Br)c1[O-])c1ccccc1O.O=C(N/N=C/c1cc(Br)cc(Br)c1[O-])c1ccccc1O.[Cl-].[Fe+3]
inactive: [1] -3.25% | [2] 0.15% | [3] -4.95% | [4] -30.1% | [5] 12.1% | [6] 13.3%

CC(=O)CC(C)=O.CC(=O)CC(C)=O.[Ni]
inactive: [1] -39% | [2] -31.4% | [3] -1.1% | [4] 31.1% | [5] -6.35% | [6] -25.4%
